Compound activity (PubChem BioAssay)
Most compounds without a hit are left out; they make up all but 2.5% or so of the library.
GRK2 inh: human GRK2 inhibition via aptamer displacement; P25098; bead flow cytometry, FAM-aptamer displacement from GRK2; inhibition of aptamer binding, % at 10 µM; 330,000 tested, 0.59% active;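 active = inhibition of aptamer binding above 40%, roughly 3 SD of noise, on plates passing a quality check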;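 also: median bead fluorescence of bound FAM aptamer so fluorescent compounds give negative values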
Target sequence (P25098 whole entry, looked up): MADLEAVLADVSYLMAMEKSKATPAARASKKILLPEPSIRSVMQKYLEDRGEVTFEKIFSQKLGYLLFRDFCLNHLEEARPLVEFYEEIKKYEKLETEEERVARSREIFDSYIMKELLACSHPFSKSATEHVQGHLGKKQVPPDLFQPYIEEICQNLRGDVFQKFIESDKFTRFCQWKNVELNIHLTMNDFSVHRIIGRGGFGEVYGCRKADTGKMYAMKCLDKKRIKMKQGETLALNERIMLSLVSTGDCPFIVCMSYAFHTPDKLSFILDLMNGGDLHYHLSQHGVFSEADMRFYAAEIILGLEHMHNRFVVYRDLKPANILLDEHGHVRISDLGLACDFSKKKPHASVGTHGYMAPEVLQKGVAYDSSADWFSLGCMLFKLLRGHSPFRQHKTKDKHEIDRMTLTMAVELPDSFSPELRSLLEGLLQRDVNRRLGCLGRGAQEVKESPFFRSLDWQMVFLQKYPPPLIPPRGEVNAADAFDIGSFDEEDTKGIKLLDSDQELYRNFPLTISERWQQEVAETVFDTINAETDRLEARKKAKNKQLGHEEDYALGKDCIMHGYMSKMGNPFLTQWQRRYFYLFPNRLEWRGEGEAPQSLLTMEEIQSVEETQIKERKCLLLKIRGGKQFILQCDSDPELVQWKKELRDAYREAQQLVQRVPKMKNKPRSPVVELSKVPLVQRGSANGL
MEKK3 PB1 HTS: MEKK3-MEK5 PB1 interaction, increase or decrease | Q99759 | bead-based flow cytometry, Alexa488-MEK5 binding to MEKK3; actives lie on both sides; 0 = blocked by unlabeled MEK5, 100 = vehicle | binding response (% of control), % at 10 µM | 290,000 tested, 1.4% active | AID 1529;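 active = binding response more than 3 SD above or below the average of its plate-row segment, actives on both sides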;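 also: Alexa488 bead fluorescence after subtracting the streptavidin-only scavenger bead signal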
MEKK2 WT-MEK5: raises or lowers MEK5 binding to wildtype human MEKK2 PB1 domain; 290,000 tested, 1.1% active; bead flow cytometry, Alexa488-MEK5 binding to MEKK2 WT; actives lie on both sides; Q9Y2U5; AID 1531; binding response (% of control), % at 10 µM; in the data active = binding response below about 67% or above about 130%
MEKK2mut PB1 HTS: signal of MEK5 binding to mutant human MEKK2 PB1 domain; bead flow cytometry, Alexa488-MEK5 binding to MEKK2 mutant; percent response, % at 10 µM; 290,000 tested, 0.35% active; in the data active = percent response above about 24%, passing the limit was not always enough
MEKK2wt confirm: raises or lowers MEK5 binding to wildtype human MEKK2, retest | shares compounds with MEKK3 PB1 HTS | bead flow cytometry, Alexa488-MEK5 binding to MEKK2 WT; actives lie on both sides | binding response (% of control), % at 10 µM | 5,900 tested, 2.4% active | AID 1892; in the data active = binding response below about 16% or above about 210%; inactive = in between
MEKK2mut confirm: signal of MEK5 binding to mutant human MEKK2, retest | shares compounds with MEKK3 PB1 HTS | bead flow cytometry, Alexa488-MEK5 binding to MEKK2 mutant | percent response, % at 10 µM | 5,900 tested, 2% active | AID 1893; in the data active = percent response mostly above about 71%, no sharp cut-off; inactive = mostly below about 38%;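 also: higher means compound restores mutant binding toward wildtype level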
MEKK3-MEK5 inh: confirmation of inhibitors of MEK5 binding to human MEKK3; bead flow cytometry, Alexa488-MEK5 binding to MEKK3; hits give low values; AID 1894; shares compounds with MEKK3 PB1 HTS; binding response (% of control), % at 10 µM; 5,900 tested, 1.8% active;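 active = binding response below 72% of control, or above a set upper limit, though filed actives all read lower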;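 also: lower values mean stronger disruption of MEK5 binding to MEKK3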
A number is an active result; n = inactive; x = no result given; [ ] = remark or other dose.

SMILES	GRK2 inh	MEKK3 PB1 HTS	MEKK2 WT-MEK5	MEKK2mut PB1 HTS	MEKK2wt confirm	MEKK2mut confirm	MEKK3-MEK5 inh
Cc1ccc(CNC(=O)C2CC=CCC2C(=O)O)cc1 (stereo not drawn)	n	n	n	n	x	x	x
O=C(COc1ccc(S(=O)(=O)N2CCOCC2)cc1)NCCc1ccccc1	n	x	x	x	x	x	x
Cc1ccc(C(=O)N/C(=C\c2ccc(-c3ccc(Cl)cc3)o2)C(=O)NCCCN(C)C)cc1	n	43[inhibitor]	n	n	n	n	n
O=Cc1c(N2CCSCC2)nc2ccccn2c1=O	n	n	n	n	x	x	x
C/C(=N\NC(=O)Cc1c(C)[nH][nH]c1=O)c1cccc(Br)c1	n	49[inhibitor]	n	n	n	n	n
Cc1ccccc1CC(=O)c1ccc(O)c(C)c1O	n	n	n	n	x	x	x
COc1ccc(NC(=O)Nc2ccccc2C)c(OC)c1	n	n	n	n	x	x	x
OCCN(CC(O)COc1ccccc1)CC(O)Cn1ccc2ccccc21 (stereo not drawn)	n	134.0	n	n	n	n	n
CN(C)c1ccc(NC(=O)CN2CCC(O)(c3ccccc3)CC2)cc1	n	1.0[inhibitor]	x	n	n	n	69
CN(C)CCN(C(=O)c1ccc2c(c1)CCCC2)c1nc2cc3c(cc2s1)OCCO3	n	n	n	n	x	x	x
CCOC(=O)c1c(N)sc2c1CCCC2	n	52[inhibitor]	n	n	n	n	n
O=C1CCN(C(=O)Nc2ccccc2Cl)N1	n	48.0[inhibitor]	n	n	n	n	n
COc1ccc(C)cc1NC(=O)c1ccc(NS(=O)(=O)c2cccc3cccnc23)cc1	n	131.0	n	n	n	n	n
CCCOc1ccc(C2=NNC(=O)CC2)cc1	n	68.0[inhibitor]	n	n	n	n	n
Cn1nc(C(=O)NCC2CCCO2)c2ccccc2c1=O (stereo not drawn)	n	82.0[inhibitor]	n	n	n	n	n
CCOc1cc(C2C(C#N)=C(N)OC(C)=C2C(C)=O)c(Br)c(Br)c1OC(C)C (stereo not drawn)	n	68[inhibitor]	n	n	n	n	n
Cc1cc(C(=O)COC(=O)c2ccc[nH]c2=O)c(C)n1-c1ccccc1F	n	n	n	n	x	x	x
COc1ccc2c(Cl)c(C(=O)OCC(=O)c3ccc4c(c3)NC(=O)CO4)sc2c1Cl	x	n	n	n	x	x	x
NNC(=O)CNc1cccc(Cl)c1	n	n	n	n	x	x	x
Cc1nn(C)c(C(=O)N2CCN(C(=O)c3ccco3)CC2)c1Br	n	n	34.0[inhibitor]	n	n	n	n
COc1cc(CNCCc2c[nH]c3ccccc23)ccc1OCc1ccccc1F	n	n	244	60	n	73	n
Cc1cccc(C)c1NC(=O)C(=O)NCCCN1CCOCC1	n	61.0[inhibitor]	n	n	n	n	n
CCc1ccc(OCC(O)Cn2c(N3CCCCC3)nc3c2c(=O)[nH]c(=O)n3C)cc1 (stereo not drawn)	n	n	n	n	x	x	x
S=C(NCCN1CCOCC1)Nc1ccc(Br)cc1	n	145.0	n	n	n	n	n
O=C(CSc1nc2ccccc2[nH]1)N/N=C/C=C/c1ccccc1[N+](=O)[O-]	n	n	n	n	x	x	x
SMILES	GRK2 inh	MEKK3 PB1 HTS	MEKK2 WT-MEK5	MEKK2mut PB1 HTS	MEKK2wt confirm	MEKK2mut confirm	MEKK3-MEK5 inh
O=C(Nc1ccccc1)c1cccc(S(=O)(=O)Nc2ccccn2)c1	n	75.0[inhibitor]	n	n	n	n	n
Clc1ccc(-c2csc3ncnc(N4CCc5ccccc5C4)c23)cc1	n	131	n	n	n	n	n
Cc1ccc(CSCC(=O)NCc2cccnc2)cc1	n	137	n	n	n	n	n
CN(C)CCCN1c2ccc([N+](=O)[O-])cc2CCc2cc([N+](=O)[O-])ccc21	n	n	150.0	n	n	n	n
CCCC(=O)N1CCN(Cc2nc3cc([N+](=O)[O-])ccc3n2C)CC1	n	n	n	n	x	x	x
CC1CCN(CCCNC(=O)C2CCN(S(=O)(=O)N3CCCCC3)CC2)CC1	n	123.0	n	n	n	n	n
COC(=O)CCC(=O)OC1(C)C(=O)C=C2C=C(C3CC3)N(Cc3ccc4c(c3)OCO4)C=C2C1=O (stereo not drawn)	n	n	-7.0[inhibitor]	n	n	n	n
COCCNC(=O)C(c1ccc(OC)cc1)N(C(=O)Cn1nnc2ccccc21)c1cccnc1 (stereo not drawn)	n	n	n	n	x	x	x
COC(=O)CCC(=O)OC1(C)C(=O)C=C2C=C(C3CC3)N(Cc3ccc(OC)cc3)C=C2C1=O (stereo not drawn)	n	n	n	n	x	x	x
Cc1cc(-c2csc(N)n2)c(C)n1CCc1ccccc1	n	n	56[inhibitor]	n	n	n	n
CC(C)Cc1ccc(CN2CCC(n3nccc3NC(=O)C3CCCC3)CC2)cc1	n	n	n	n	x	x	x
O=C(N/N=C/c1cccnc1)c1ccccc1[N+](=O)[O-]	n	58[inhibitor]	n	n	n	n	n
CCOC(=O)C1CCN(C(=O)c2cn(CCOC)c(=O)c3c2c2ccccc2n3C)CC1	n	n	n	n	x	x	x
COc1cc(NC(=O)c2cccc(Cl)c2)ccc1NC(=O)c1cccs1	n	133.0	n	n	n	n	n
Cc1ccc2c(c1)S/C(=C\c1cccc[n+]1C)N2CCO	n	n	n	n	x	x	x
CCOc1ccc(CCNC(=O)c2oc3c(c2C)-c2[nH]ncc2CC3)cc1OCC	n	n	n	n	x	x	x
CC(=O)N1CCN2C(=O)C1CCCC(=O)c1cc(C)ccc12 (stereo not drawn)	n	48[inhibitor]	n	n	n	n	n
CN(CC(=O)Nc1ccc(S(=O)(=O)N2CCCC2)cc1)Cc1ccc(Cl)cc1Cl	n	n	n	n	x	x	x
O=C(O)c1cc(-c2ccccc2)n(-c2ccccc2)n1	n	n	n	n	x	x	x
NC(=O)COC(=O)c1oc2ccccc2c1CSc1ccc(Cl)cc1	n	157	n	n	n	n	n
COc1ccc(-c2cc(C(=O)Nc3cccc(Cl)c3)no2)cc1	n	n	n	n	x	x	x
O=C(c1ccc([N+](=O)[O-])cc1)N1CCN(c2ncccn2)CC1	n	x	x	x	x	x	x
CCOc1ncccc1C(=O)Nc1cc(S(=O)(=O)N2CCCCC2)ccc1OC	n	x	x	x	x	x	x
OC(COc1cccc2ccccc12)CN1CCCC1 (stereo not drawn)	n	n	139	n	n	n	n
COc1ccc(-c2nn(-c3ccccc3)cc2CN(C)CCn2ccnc2C)c(F)c1	n	44[inhibitor]	n	n	n	n	n
CC(Nc1nc(-c2ccc(F)cc2)cs1)c1nc2cc(Cl)c(N3CCCCC3)cc2n1CCCO (stereo not drawn)	n	n	n	n	x	x	x
CNC(=O)c1nn(-c2ccc(C)cc2)ccc1=O	n	n	n	25.0	n	n	n
COc1ccc(CNCCCSc2ncccn2)c(OC)c1	n	n	n	n	x	x	x
Cc1ccc2[nH]c(=O)c(CN(CC3CCCO3)C(=S)NCc3ccco3)cc2c1 (stereo not drawn)	n	n	n	n	x	x	x
